Assay outcomes as filed in PubChem BioAssay.
Dicer inh: inhibitors of Dicer pre-microRNA processing, primary screen, biochemical, cat-ELCCA, chemiluminescence. Endoribonuclease Dicer (Homo sapiens), Q9UPY3. cat-ELCCA pre-miR-21 Dicer processing; stronger effect = higher value. z-score at 25 µM. 47,000 compounds, 6% hits; in the data active = z-score above about 3, passing the limit was not always enough;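 also: plate controls were vehicle for no effect and no enzyme for full effect; higher signal means more uncleaved substrate so more Dicer inhibition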
Numbers without * were called inactive. This is one part of a sample in which hits are shown more often than they occur.

SMILES	Dicer inh
c1ccc(CN2CCC(Nc3ncnc4cc(-c5ccccc5)sc34)CC2)cc1	0.1
COc1ccccc1C(=O)CC1(O)C(=O)N(CCc2ccccc2)c2ccc(Br)cc21 (stereo unspecified)	4.3*
COc1ccc2c(c1)CCC1C2=NN(C(C)=O)C1c1ccc(Br)cc1 (stereo unspecified)	16
Cc1cc(N2CCN(CCO)CC2)n2c(nc3ccccc32)c1C#N	5.3*
CCCCCc1nc2ccccc2[nH]1	0.58
CCOc1ccc(C2C(C(=O)OC(C)C)C(=O)CC(C)(O)C2C(=O)OC(C)C)cc1 (stereo unspecified)	0.27
CN(C)c1ccc(CNc2nc3ccccc3n2CCN2CCCCC2)cc1	2.2
Oc1ccccc1-c1nc(/C=C/c2cccs2)nn1-c1ccccc1	3
COCCCN1C(=O)C(=O)/C(=C(\O)c2ccc3c(c2)CC(C)O3)C12C(=O)N(C)c1ccccc12 (stereo unspecified)	0.99
COc1ccc(S(=O)(=O)NCc2ccncc2)cc1Br	-1.6
COC(=O)C1=C(C)NC2=C(C(=O)CC(c3ccccc3)C2)C1c1cccnc1 (stereo unspecified)	0.96
O=C(c1nn2c(c1Br)NC(c1ccccc1)CC2C(F)(F)F)N1CCOCC1 (stereo unspecified)	5.2*
O=C(O)c1nn2c(c1Br)NC(c1ccccc1)CC2C(F)(F)F (stereo unspecified)	-0.34
C(=N\Nc1ncnc2sc(-c3ccccc3)cc12)/c1ccncc1	2.8
O=C(O)C1C2CCC(O2)C1C(=O)NCc1ccco1 (stereo unspecified)	0.17
COc1cccc(C(Nc2cc(C)ccn2)c2ccc3cccnc3c2O)c1 (stereo unspecified)	7.7
Cc1cc(C)c(Nc2nc(-c3c(-c4ccccc4)noc3C)cs2)c(C)c1	-0.25
COc1ccc(C2=NN3C(C2)c2cc(Br)ccc2OC3c2ccncc2)cc1 (stereo unspecified)	8.2*
COc1ccc(/C=C2\Cc3ccccc3C2=O)cc1O	8
O=C(OCCNc1ccc([N+](=O)[O-])cn1)c1cc2ccccc2oc1=O	1.8
COc1ccc2c(c1)CCC1C2=NN(C)C1c1ccc(C(F)(F)F)cc1 (stereo unspecified)	-0.13
COCCCN=C(Nc1cc(C)c(C)cc1C)SC	3.9*
O=C(OCCSc1ccc(C(F)(F)F)cn1)c1ccc(Cl)cc1	-0.69
Cn1c(=O)c2c(c3ccccc31)OC(=O)CC2c1ccc(F)cc1 (stereo unspecified)	-1.2
CC(C)C(=O)Oc1ccc2c(=O)c(Oc3ccc(C(C)(C)C)cc3)coc2c1	10
SMILES	Dicer inh
Cn1nc2sc3ccccc3n2c(=O)c1=O	-1.5
O=C(O)c1cc2cc(Cc3cccnc3)ccc2o1	3.6*
Nc1ncc(OCc2ccccc2)c(=O)[nH]1	-1.2
O=C(O)C1CC(=O)N(Cc2ccco2)C1 (stereo unspecified)	0.7
Nc1c(C(=O)c2ccc([N+](=O)[O-])cc2)sc2nc(-c3cccs3)cc(C(F)(F)F)c12	1.5
Cc1ccc(Nc2n[nH]c(=S)s2)cc1	2.9
O=c1[nH]c(=O)n(-c2ccccc2)c2c1CN(Cc1ccco1)CN2	0.98
O=c1oc(/C=C/c2ccccc2)nc2sc3c(c12)CCC3	4.8*
O=C(/C=C/Sc1nc2ccccc2s1)c1ccccc1	-0.51
COc1ccccc1NC(=O)c1c(NC(=O)c2ccco2)sc2c1CCC2	0.05
O=C(CN1C(=O)c2cccc3cccc1c23)Nc1ccc(F)cc1	27
O=C1CC(Nc2ccc(N3CCOCC3)cc2)C(=O)N1c1ccc(Cl)cc1 (stereo unspecified)	-0.47
O=c1cc(-c2ccccc2)[nH]c2ccccc12	4*
CCOC(=O)c1c(C)n(-c2ccccc2)c2ccc(OC(=O)c3cccs3)cc12	1.4
O=C1CC(Nc2ccc(F)cc2)C(=O)N1c1ccc(N2CCCCC2)cc1 (stereo unspecified)	-0.19
COc1ccc(NC(=O)C2=Cc3cccc(OC)c3OC2)cc1	3.8*
CCOC(=O)c1ccc(NC(=S)NN)cc1	3.5*
CC1=CC(C)(C)N=C(Nc2nc(C)c3cc(C)cc(C)c3n2)N1	-0.43
O=C1CC(c2ccc(Cl)cc2)CC2=C1C(c1cccnc1)n1c(nc3ccccc31)N2 (stereo unspecified)	-0.56
O=C(c1ccccc1)N1c2ccccc2OC1c1ccc2c(c1)OCO2 (stereo unspecified)	-0.43
COc1ccc(-n2c(-c3ccccc3)noc2=O)cc1Cl	-2.2
N/C(=N\OC(=O)c1ccc(Cl)cc1)c1ccc(Oc2ccc(C(F)(F)F)cn2)cc1	1.8
CC(C)(C)c1ccc(Oc2coc3cc(O)ccc3c2=O)cc1	-1.3
CC(C)(C)c1ccc(S(=O)(=O)N(C(=O)c2cccnc2)c2ccc3oc(=O)sc3c2)cc1	4.6*
CCN1C(=O)C2(/C(=C(/O)c3ccccc3)C(=O)C(=O)N2CCN2CCOCC2)c2ccccc21 (stereo unspecified)	1
SMILES	Dicer inh
CN1C(=O)c2cccc3cccc(c23)C1=O	-1.1
CCCCCCn1c(C2CC(=O)N(c3ccccc3)C2)nc2ccccc21 (stereo unspecified)	2.2
CCOC(=O)C(NCCOC)(NC(=O)c1ccccc1Cl)C(F)(F)F (stereo unspecified)	4.6*
Cc1c(Sc2ccc(Cl)cc2)cnn1C(=O)c1ccc(Cl)cc1	-1.4
O=C(O)CCSc1nnc2sc3ccccc3n12	0.75
CC(C)(C)c1ccc2nc(/C(=C\c3ccc(F)cc3)NC(=O)c3ccccc3)[nH]c2c1	0.48
O=c1cc(CSc2nc3ccccc3s2)[nH]c2[nH]n(-c3ccccc3)c(=O)c12	0.06
O=C(CSc1n[nH]c(=O)n1-c1ccccc1)c1ccc2c(c1)OCCO2	1.2
CCCC1=NN(C(=O)c2ccc(Cl)cc2)C(=O)C1Cc1c(F)cccc1Cl (stereo unspecified)	7.9
N/C(=N\O)c1snnc1-c1ccccc1	-0.08
Cc1ccc(-c2nc(NCCCN(C)C)c3ccccc3n2)cc1	7.8
CSc1nc2c(Cl)cccc2c2c1c(=O)n(Cc1ccc(Cl)cc1)n2C	0.65
Cc1ccc(F)cc1NC(=O)Nc1cc(C(C)(C)C)nn1C	4*
CCOC(=O)C1=C(CC)NC2=C(C(=O)CCC2)C1c1ccc(Br)cc1 (stereo unspecified)	-0.51
C=CCSC1=C(C#N)C(c2ccc(Cl)cc2)CC(=O)N1 (stereo unspecified)	1
COCCOC(=O)C1=C(C)NC2=C(C(=O)CCC2)C1c1ccc(Cl)cc1 (stereo unspecified)	-0.53
COC(=O)c1ccccc1NC1SC(=O)N(c2ccccc2)C1=O (stereo unspecified)	0.52
COc1ccc(Cl)cc1NC(=O)Nc1nnc(C2CC2)s1	-0.31
O=C1c2cccc3cccc(c23)C(=O)N1CC(=O)N1CCc2ccccc21	3.8*
Cc1ccc(S(=O)(=O)Nc2ccc(-c3cn4ccccc4n3)cc2)cc1	1.1
COC(=O)c1ccc(S(=O)(=O)N2CCCCCC2)n1C	0.18
Cc1cc(S(=O)(=O)Oc2c(Cl)cccc2Cl)cc(C)c1F	-0.24
COc1ccc2oc(C(=O)c3ccc(Cl)cc3)c(N)c2c1	10
Cn1c2ccccc2n2nc(CCC(=O)O)c(=O)nc12	2.1
Cc1ccc(-c2c3c(=O)n(C)c(=O)n(C)c3cn2C)cc1	0.83
COc1ccc(C(=O)/C=C2\SC(=O)C(=O)N2c2ccccc2)cc1	-0.89
CCCc1c(Cc2c(F)cccc2Cl)c(=O)oc2cc(OS(C)(=O)=O)ccc12	0.67
CCOC(=O)C1CCN(C(=O)c2cc(C)nn2C(C)(C)C)CC1	0.75
C=CCn1c2ccccc2c2nnc(SCC(=O)Nc3nc(C)c(C(=O)OCC)s3)nc21	4.9*
O=C(O)CSCC(=O)Nc1cccnc1	5.6*
